# Inconclusive results are not listed. A call without a number means that no potency is given here. Unmarked numbers belong to inactive results. Active and inactive are the calls of the source. Calls come from the whole dose curve; as a rule, active = well fitted curve in the direction sought with a large enough effect; inconclusive = small, poorly fitted or top-dose-only effect, or another doubt; inactive = no such curve, though single readings can be large; an effect the other way counts as inactive or inconclusive.
# How the values were obtained:
# Es-2 = experiment: Primary qHTS to identify gynecologic anti-cancer compounds using libraries of approved drugs and bioactive compounds (AID 1345084); conditions: Gynecologic cancer cell panel viability, ATPlite luminescence, 48 h; series mostly up to 57.5 µM; note: nearly all actives have a fitted effect of over 55% in size; note: potency is the fitted concentration of half-maximal effect
# Procedure, shortened: (§1)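 In this quantitative HTS, cell killing is estimated from loss of ATP-dependent luciferase light. Cells see five compound concentrations over a 48 h exposure.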
# HeLa = experiment: as above; conditions: Gynecologic cancer cell panel viability, ATPlite luminescence, 48 h; series mostly up to 57.5 µM
# Procedure, shortened: as §1
# Hek293T = experiment: as above; conditions: Gynecologic cancer cell panel viability, ATPlite luminescence, 48 h, control line for the selectivity index; series mostly up to 57.5 µM
# Procedure, shortened: as §1
# JEG-3 = experiment: as above; conditions: Gynecologic cancer cell panel viability, ATPlite luminescence, 48 h; series mostly up to 57.5 µM
# Procedure, shortened: as §1
# OV90 = experiment: as above; conditions: Gynecologic cancer cell panel viability, ATPlite luminescence, 48 h; series mostly up to 57.5 µM
# Procedure, shortened: as §1
# PA-1 = experiment: as above; conditions: Gynecologic cancer cell panel viability, ATPlite luminescence, 48 h; series mostly up to 57.5 µM
# Procedure, shortened: as §1
# SKOV3 = experiment: as above; conditions: Gynecologic cancer cell panel viability, ATPlite luminescence, 48 h; series mostly up to 57.5 µM
# Procedure, shortened: as §1
# Tov-21-G = experiment: as above; conditions: Gynecologic cancer cell panel viability, ATPlite luminescence, 48 h; series mostly up to 57.5 µM
# Procedure, shortened: as §1
# Tov112D = experiment: as above; conditions: Gynecologic cancer cell panel viability, ATPlite luminescence, 48 h; series mostly up to 57.5 µM
# Procedure, shortened: as §1
# [1] = Drug repurposing screens with cells derived from glioblastoma tumor samples (AID 1345199); conditions: GBM patient neurospheres viability, ATP luminescence, 48 h; note: nearly all actives have a fitted effect of over 40% in size
# Procedure, shortened: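 Four patient lines of CD133+ GBM neurospheres were screened at several concentrations; hits were retested in those lines plus three slower-growing GBM lines, using 48-hour treatment and ATP-based viability.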
# [2] = qHTS assay to identify inhibitors of the type 1 interferon - major histocompatibility complex class I in skeletal muscle: Counter screen cell viability and HiBit confirmation (AID 1347412); conditions: iHSKM muscle cells + IFN-b, HiBiT or CellTiter-Glo, 24 h; Viability; at 45.9 µM (top of the series); note: nearly all actives have a fitted effect of over 60% in size
# Procedure, shortened: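 Luminescence read-out: Nano-Glo HiBiT lytic signal from C-terminally HiBiT-tagged HLA-B in CRISPR-edited human myoblasts, plus CellTiter Glo ATP as viability counter screen. IFN-beta 4.0 ng/ml; 24 hrs treatment at 37 C, 5% CO2.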
Compound,Potency (Es-2),Potency (HeLa),Potency (Hek293T),Potency (JEG-3),Potency (OV90),Potency (PA-1),Potency (SKOV3),Potency (Tov-21-G),Potency (Tov112D),"activity, negative = cell killing ([1]; at 20 µM (top of the series), tumour line C) [%]","activity, negative = cell killing ([1]; at 21.2 µM (top of the series), tumour line B) [%]","activity, negative = cell killing ([1]; at 21.2 µM (top of the series), tumour line D) [%]","activity, negative = cell killing ([1]; at 21.3 µM (top of the series), tumour line A) [%]","activity, negative = cell killing ([1]; at 45.9 µM (top of the series), tumour line B) [%]","activity, negative = cell killing ([1]; at 45.9 µM (top of the series), tumour line D) [%]","activity, negative = cell killing ([1]; at 46.1 µM (top of the series), tumour line C) [%]","activity change, negative = inhibition [2] [%]"
OC[C@H]1O[C@@H](OCCc2ccc(O)cc2)[C@H](O)[C@@H](O)[C@H]1O,inactive,inactive,inactive,inactive,inactive,inactive,inactive,inactive,inactive,,,,,,,,
Cc1nc2c([nH]1)CCN(C(=O)c1ccc(NC(=O)c3ccccc3-c3ccccc3)cc1)c1ccccc1-2,inactive,inactive,inactive,inactive,inactive,inactive,inactive,inactive,inactive,,,,,,,,
CC1CCN(c2cc(N3CCN(C)CC3)ccc2NC(=O)c2cc(C#N)c[nH]2)CC1,inactive,inactive,inactive,inactive,inactive,inactive,inactive,inactive,inactive,,,,,,,,
Cc1cnc(-c2cc(N3CCN(C(=O)CCS(C)(=O)=O)CC3)ncc2Cl)c(C)c1,inactive,inactive,inactive,inactive,inactive,inactive,inactive,inactive,inactive,,,,,,,,
CCN1C[C@H](C)n2c(c(O)c3c(=O)n(Cc4ccc(F)c(Cl)c4)nc(C(=O)NC)c32)C1=O,inactive,inactive,inactive,inactive,inactive,inactive,inactive,inactive,inactive,,,,,,,,
NS(=O)(=O)c1cc(Cl)c(Cl)c(S(N)(=O)=O)c1,inactive,inactive,inactive,inactive,inactive,inactive,inactive,inactive,inactive,4.89,-0.766,5.15,-15,,,,
C[C@@H]1C[C@H]2[C@@H]3CCC4=CC(=O)C=C[C@]4(C)[C@@]3(F)[C@@H](O)C[C@]2(C)[C@@]1(O)C(=O)CO,inactive,inactive,inactive,inactive,inactive,inactive,inactive,inactive,inactive,,,,,,,,
O=C(Nc1cccc(C(F)(F)F)c1)Nc1cc(S(=O)(=O)NC2CC2)ccc1-c1ccsc1,inactive,inactive,inactive,inactive,inactive,inactive,inactive,inactive,inactive,,,,,,,,
CNC(=O)c1c(-c2ccc(F)cc2)oc2cc(N(CCO)S(C)(=O)=O)c(C3CC3)cc12,inactive,inactive,inactive,inactive,inactive,inactive,inactive,inactive,inactive,,,,,,,,
CC1=C(C(=O)Nc2cc3cn[nH]c3cc2F)C(c2ccc(C(F)(F)F)cc2)CC(=O)N1 (configuration not stated),inactive,inactive,inactive,inactive,inactive,inactive,inactive,inactive,inactive,,,,,,,,
Cc1cc(C(C)Nc2ccccc2)c2nc(N3CCOCC3)cc(=O)n2c1 (configuration not stated),inactive,inactive,inactive,inactive,inactive,inactive,inactive,inactive,inactive,,,,,,,,
COc1ccc(CCC(=O)Nc2nc3ccc(Cl)cc3s2)cc1OC,inactive,inactive,inactive,inactive,inactive,inactive,inactive,inactive,inactive,,,,,,,,
O=c1[nH]nc(OCCCc2ccc(Cl)cc2)c(NCc2cccnc2)c1Br,inactive,inactive,,,,,,,,,,,,,,,
O=C(O)CCNc1cc(N2CCc3ccccc3CC2)nc(-c2ccccn2)n1,inactive,inactive,inactive,inactive,inactive,inactive,inactive,inactive,inactive,,,,,,,,
CCCCC(F)(F)[C@@]1(O)CC[C@H]2[C@H](CC(=O)[C@@H]2CCCCCCC(=O)O)O1,inactive,inactive,inactive,inactive,inactive,inactive,inactive,inactive,inactive,,,,,-4.88,-10.8,12,
O=C(CO)N1CCC(c2[nH]nc(-c3ccc(Cl)cc3)c2-c2ccncn2)CC1,inactive,inactive,inactive,inactive,inactive,inactive,inactive,inactive,inactive,,,,,,,,
O=C(CC12CC3CC(CC(C3)C1)C2)Nc1cccc2nc(NCCNCCO)ccc12,inactive,inactive,inactive,inactive,inactive,inactive,inactive,inactive,inactive,,,,,,,,
CC(C)(O)CC(=O)NCCn1ccc2ncnc(Nc3ccc(Oc4cccc(C(F)(F)F)c4)c(Cl)c3)c21,inactive,inactive,inactive,inactive,inactive,inactive,22.4 µM (active),inactive,inactive,,,,,,,,-19.7
O=C1C(c2c(O)[nH]c3ccccc23)=Nc2ccccc21,inactive,inactive,inactive,inactive,inactive,inactive,inactive,inactive,inactive,,,,,,,,
